The values that follow come from PubChem BioAssay.

Test [1] in a line: reduced OD of T4-infected AddAB+ E. coli – absorbance, E. coli V3065, T4 phage, triplicate, AddAB inhibitor project, confirmation (AID 488942;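 active means mean inhibition above a set limit taken from the earlier primary screen, cut at about 13% in these data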;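 further: higher means less bacterial growth since AddAB block lets phage replicate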). Conditions: E. coli V3065 expressing H. pylori AddAB, at 11.9 µM, active compounds read high, T4 phage with gene 2 nonsense mutations.
A short description of test [2]: reduced OD of phage-infected RecBCD+ V66 E. coli – absorbance, mutant T4 phage, counter-screen for AddAB inhibitor project (AID 488955;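 active means mean inhibition above the mean of solvent-only control wells plus 3 SD, cut at about 4% in these data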;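 further: optical density read after an 18 h incubation at 37 °C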). Conditions: OD growth, at 11.9 µM, active compounds read high. A general note: The purpose of a counterscreen is to sort out artefacts and off-target activity.
Test [3] can be described thus: bacterial growth inhibitors – absorbance, counter-screen for AddAB inhibitor project, confirmation (AID 488956; in the data active means inhibition above about 25%). Conditions: bacterial viability, absorbance (AddAB counterscreen); at 11.9 µM; active compounds read high.
Test [4] deals with Serine protease HTRA1 (Homo sapiens) (UniProt Q92743). The test is described as follows: confirming inhibition of human HTRA1 – biochemical, fluorescence polarization, confirmation (AID 540248;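 active means mean inhibition over three repeats above a set limit taken from the earlier primary screen, cut at about 37% in these data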;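 further: 0% = HTRA1 with DMSO and 100% = wells lacking HTRA1; inhibitors block probe binding so polarization drops and inhibition rises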). Conditions: recombinant HTRA1, FP-rhodamine activity-based probe, at 5.96 µM, active compounds read high. A general note: Fluorescence polarisation rises when a labelled molecule tumbles more slowly, as on binding a larger partner.

Test [5] concerns the target Platelet-activating factor acetylhydrolase IB subunit alpha1 (Homo sapiens) (UniProt Q15102). As to the kind of experiment: inhibition of PAF acetylhydrolase 1B subunit 3 – biochemical, fluorescence polarization, human, confirmation (AID 493032;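 active means average inhibition over triplicate runs above the hit cutoff set in the earlier primary screen, cut at about 25% in these data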;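 further: 0% = enzyme with DMSO and 100% = wells lacking PAFAH1B3 protein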). Conditions: recombinant PAFAH1B3, FP-Rh activity-based probe, at 3.39 µM, active compounds read high.
Test [6] in a line: reduced OD of V66 E. coli with T4 gene 2 phage – absorbance, RecBCD inhibitor project, confirmation (AID 651982;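 active means mean inhibition over triplicates exceeding the hit threshold derived in the original primary screen, cut at about 11% in these data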). Conditions: E. coli V66 + T4 2- phage, growth OD; at 11.9 µM; active compounds read high.
Test [7] can be described thus: bacterial growth inhibition – absorbance, high throughput, counter-screen for RecBCD inhibitor project (AID 651983; in the data active means inhibition above about 20%;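 further: E. coli strain V66 grown with compound alone and no phage infection; 0% = bacteria with DMSO vehicle only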). Conditions: E. coli viability, absorbance (OD) growth; at 11.9 µM; active compounds read high.
Test [8] in a line: reduced optical density, T4-challenged addAB+ bacteria – absorbance, E. coli V3065, T4 phage, counter-screen for RecBCD inhibitor project, confirmation (AID 651984;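 active means mean inhibition above the solvent-only control wells' mean plus 3 SD, cut at about 22% in these data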;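 further: higher means less bacterial growth from phage killing when AddAB is blocked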). Conditions: E. coli expressing H. pylori AddAB + T4 phage, OD growth; at 11.9 µM; active compounds read high; gene 2 mutant T4, recBCD-deleted host.
For test [9], the target named is Nuclear receptor coactivator 3 (Homo sapiens) (UniProt Q9Y6Q9). As to the kind of experiment: NCOA3 GAL4-fusion reporter inhibition – cell-based, luminescence, quadruplicate, confirmation (AID 588792;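 active means mean inhibition over 43.08%, the solvent-only control mean plus 3 SD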;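 further: 0% = DMSO treated cells and 100% = gossypol at 36 µM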). Conditions: HEK293 GAL4-SRC3 luciferase reporter, at 3.6 µM, active compounds read high. (In general: Reporter assays use an easily measured gene product as a stand-in for the process of interest.)
Sequence of Nuclear receptor coactivator 3 (Homo sapiens) (Q9Y6Q9 whole entry, looked up, the tested form may be a part): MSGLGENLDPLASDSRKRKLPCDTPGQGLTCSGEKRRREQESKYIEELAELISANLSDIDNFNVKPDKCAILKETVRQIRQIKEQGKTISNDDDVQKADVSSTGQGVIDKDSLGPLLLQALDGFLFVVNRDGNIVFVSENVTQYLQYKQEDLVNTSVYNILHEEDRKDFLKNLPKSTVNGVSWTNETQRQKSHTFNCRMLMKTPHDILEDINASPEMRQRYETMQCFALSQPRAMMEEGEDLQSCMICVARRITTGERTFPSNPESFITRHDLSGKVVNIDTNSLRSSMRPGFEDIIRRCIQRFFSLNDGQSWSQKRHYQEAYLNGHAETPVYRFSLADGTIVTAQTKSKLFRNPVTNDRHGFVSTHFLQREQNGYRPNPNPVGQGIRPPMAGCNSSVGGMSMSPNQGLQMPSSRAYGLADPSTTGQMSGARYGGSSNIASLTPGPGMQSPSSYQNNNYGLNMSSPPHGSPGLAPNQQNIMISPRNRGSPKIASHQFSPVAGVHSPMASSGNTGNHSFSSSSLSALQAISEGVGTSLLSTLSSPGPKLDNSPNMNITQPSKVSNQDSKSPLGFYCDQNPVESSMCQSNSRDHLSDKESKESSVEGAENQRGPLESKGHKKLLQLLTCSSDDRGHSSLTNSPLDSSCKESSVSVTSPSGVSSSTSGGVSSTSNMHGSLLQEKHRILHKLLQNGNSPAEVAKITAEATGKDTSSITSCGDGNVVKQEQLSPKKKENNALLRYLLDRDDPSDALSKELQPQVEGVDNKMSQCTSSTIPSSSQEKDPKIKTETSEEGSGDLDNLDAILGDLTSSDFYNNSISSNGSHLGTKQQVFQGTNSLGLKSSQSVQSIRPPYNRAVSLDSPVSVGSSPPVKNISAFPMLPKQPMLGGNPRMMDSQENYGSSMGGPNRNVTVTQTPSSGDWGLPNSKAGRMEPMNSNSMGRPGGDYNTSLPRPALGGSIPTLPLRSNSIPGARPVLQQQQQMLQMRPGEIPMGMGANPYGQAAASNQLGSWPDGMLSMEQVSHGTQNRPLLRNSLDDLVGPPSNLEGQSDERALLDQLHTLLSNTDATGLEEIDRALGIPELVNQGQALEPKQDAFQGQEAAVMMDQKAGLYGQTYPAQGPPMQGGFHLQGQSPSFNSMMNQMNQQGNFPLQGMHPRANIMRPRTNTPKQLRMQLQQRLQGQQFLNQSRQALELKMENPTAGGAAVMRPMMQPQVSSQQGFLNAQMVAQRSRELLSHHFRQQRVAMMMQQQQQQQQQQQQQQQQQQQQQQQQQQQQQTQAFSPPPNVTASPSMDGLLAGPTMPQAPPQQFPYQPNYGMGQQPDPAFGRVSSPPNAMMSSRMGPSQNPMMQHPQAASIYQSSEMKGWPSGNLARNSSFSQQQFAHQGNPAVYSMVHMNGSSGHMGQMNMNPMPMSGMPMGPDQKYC

The subject of test [10] is transactivating tegument protein VP16 (Human herpesvirus 1), Gal4-VP16 luciferase reporter. As to the kind of experiment: repression of VP16-driven luciferase reporter – cell-based, luminescence, high throughput, counter-screen for SRC3 inhibitor project (AID 588794; in the data active means inhibition above about 30%). Conditions: mammalian cells, at 3.6 µM, active compounds read high.
Test [11] addresses Toll-like receptor 9 (Homo sapiens) (UniProt Q9NR96). The test is described as follows: disruptors of TLR9 binding to MyD88 – cell-based, CHO, BLA complementation, fluorescence, triplicate, confirmation (AID 540250).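 Further: blue over green emission ratio reports constitutive TLR9 MyD88 association via BLA complementation; 0% = DMSO vehicle wells and 100% = clavulanate BLA inhibitor wells.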 Conditions: CCF4 FRET ratio, at 4.98 µM, active compounds read high.
Test [12] can be described thus: BLA reporter readout interference – cell-based, fluorescence, artefact control for TLR9-MyD88 binding inhibitor project (AID 540251;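 active means mean inhibition above a 50% cutoff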;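 further: counterscreen of TLR9-MyD88 hits on CMV-driven BLA in CHO-K1 cells; 0% = DMSO alone and 100% = clavulanate blocking BLA; higher means less blue over green ratio so more BLA blockade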). Conditions: CHO-BLA cells, CCF4 FRET ratio, at 4.98 µM, active compounds read high.
A short description of test [13]: CHO cell viability loss – luminescence, single concentration, cytotoxicity control for TLR9-MyD88 binding inhibitor project (AID 588336; in the data active means inhibition above about 11%). Conditions: TLR9-MyD88 CHO cells cytotoxicity, at 4.98 µM, active compounds read high.
In test [14] the target is Receptor-interacting serine/threonine-protein kinase 2 (Homo sapiens) (UniProt O43353). As to the kind of experiment: inhibitors of RIPK2 association with NOD2 – fluorescence, CHO cells, BLA complementation, triplicate, confirmation (AID 624370;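 active means mean inhibition across replicates above a set limit taken from the earlier primary screen, cut at about 21% in these data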;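 further: 0% = DMSO-only wells and the high end = clavulanate BLA-blocked wells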). Conditions: CCF4 FRET, at 4.98 µM, active compounds read high.
Sequence of Receptor-interacting serine/threonine-protein kinase 2 (Homo sapiens) (O43353 whole entry, looked up): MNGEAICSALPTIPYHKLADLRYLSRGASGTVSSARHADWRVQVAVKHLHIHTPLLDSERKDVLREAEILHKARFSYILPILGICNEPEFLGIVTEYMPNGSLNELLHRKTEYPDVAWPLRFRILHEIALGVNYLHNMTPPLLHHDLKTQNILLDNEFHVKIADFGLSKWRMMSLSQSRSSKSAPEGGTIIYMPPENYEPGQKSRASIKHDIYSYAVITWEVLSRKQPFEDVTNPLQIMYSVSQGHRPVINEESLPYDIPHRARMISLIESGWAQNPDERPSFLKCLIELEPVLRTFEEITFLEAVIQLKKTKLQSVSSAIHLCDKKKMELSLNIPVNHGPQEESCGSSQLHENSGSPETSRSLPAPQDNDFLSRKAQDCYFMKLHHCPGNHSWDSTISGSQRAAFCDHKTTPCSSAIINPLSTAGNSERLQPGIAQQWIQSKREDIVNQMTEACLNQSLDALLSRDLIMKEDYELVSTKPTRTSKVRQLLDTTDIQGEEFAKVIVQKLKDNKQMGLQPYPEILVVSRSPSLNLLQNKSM
Test [15] is described as follows: BLA reporter readout interference – cell-based, CHO-K1 CMV-bla, CCF4 FRET, fluorescence, artefact control for NOD2-RIPK2 interaction inhibitor project, confirmation (AID 624371;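 active means mean inhibition above the low-control mean inhibition plus three low-control SD, cut at about 11% in these data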;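 further: 0% = DMSO only wells and 100% = clavulanate high control wells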). Conditions: CCF4 FRET ratio, counterscreen, at 4.98 µM, active compounds read high.
Test [16] addresses (Lyso)-N-acylphosphatidylethanolamine lipase (Mus musculus) (UniProt Q8VD66). As to the kind of experiment: mouse ABHD4 hydrolase blockers, triplicate – biochemical, fluorescence polarization, confirmation (AID 720658;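 active means mean inhibition across replicates above the hit cutoff set in the primary screen, cut at about 30% in these data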;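 further: 0% = wild-type ABHD4 with DMSO and 100% = catalytically dead S159A mutant with DMSO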). Conditions: purified mABHD4, FP-Rh probe fluorescence polarization; at 8.92 µM; active compounds read high.
Test [17] in a line: BSA probe fluorescence interference – biochemical, TAMRA-labeled BSA, counter-screen for TCR-CD3 interaction inhibitor project (AID 652035; in the data active means inhibition above about 23%;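 further: 0% = buffer low control and 100% = reference high control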). Conditions: TAMRA-labeled BSA probe fluorescence counterscreen; at 9.4 µM; active compounds read high.
Test [18] deals with T-cell receptor (TCR)-CD3 interaction, human. As to the kind of experiment: blockers of TCR binding to CD3 – biochemical, fluorescence, TAMRA-labeled TCR probe, confirmation (AID 652036; in the data active means inhibition above about 19%). Conditions: TAMRA-labeled TCR probe fluorescence binding assay; at 9.4 µM; active compounds read high.
Test [19] can be described thus: StAR promoter reporter inhibitors, counter-screen for LRH-1 inverse agonist project, cell-based, luminescence, high throughput (AID 651611; in the data active means inhibition above about 28%). Conditions: StAR promoter luciferase reporter counterscreen, at 3.6 µM, active compounds read high.
Test [20] concerns the target Nuclear receptor subfamily 5 group A member 2 (Homo sapiens) (UniProt O00482). The test is described as follows: NR5A2 activity suppression in reporter cells – cell-based, luminescence, confirmation (AID 651613; in the data active means inhibition above about 42%;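 further: HEK293T cells co-transfected with LRH-1 and StAR promoter luciferase reporter; 0% = vehicle wells and 100% = parental cells lacking receptor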). Conditions: cell-based LRH-1 luciferase reporter, inverse agonism; at 3.6 µM; active compounds read high.
The target in test [21] is Steroidogenic factor 1 (Homo sapiens) (UniProt Q13285). The test is described as follows: inverse agonism at SF1 nuclear receptor – cell-based, luminescence, high throughput, counter-screen for LRH-1 inverse agonist project (AID 651614; in the data active means inhibition above about 44%;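 further: cells cotransfected with StAR promoter reporter and SF1 expression vector; 0% = vehicle on cells with receptor and 100% = vehicle on cells lacking receptor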). Conditions: cell-based SF1 luciferase reporter, at 3.6 µM, active compounds read high.
Sequence of Steroidogenic factor 1 (Homo sapiens) (Q13285 whole entry, looked up, the tested form may be a part): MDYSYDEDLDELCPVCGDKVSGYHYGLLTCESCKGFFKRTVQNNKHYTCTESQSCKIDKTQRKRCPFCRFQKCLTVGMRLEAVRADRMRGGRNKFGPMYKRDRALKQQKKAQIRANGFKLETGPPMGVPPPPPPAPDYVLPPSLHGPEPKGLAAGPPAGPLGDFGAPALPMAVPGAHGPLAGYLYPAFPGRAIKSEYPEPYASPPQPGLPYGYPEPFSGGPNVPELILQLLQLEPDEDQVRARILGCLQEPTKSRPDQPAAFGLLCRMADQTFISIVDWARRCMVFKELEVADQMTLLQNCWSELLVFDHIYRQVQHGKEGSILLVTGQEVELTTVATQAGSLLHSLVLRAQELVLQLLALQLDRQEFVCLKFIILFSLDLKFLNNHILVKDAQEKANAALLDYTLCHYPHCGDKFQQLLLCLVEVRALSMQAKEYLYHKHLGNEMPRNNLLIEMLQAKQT
The nature of test [22]: compounds suppressing VP16-driven luciferase signal – cell-based, luminescence, high throughput, counter-screen for LRH-1 inverse agonist project (AID 651615; in the data active means inhibition above about 33%). Conditions: Gal4-VP16 luciferase reporter cells, at 3.6 µM, active compounds read high.
A short description of test [23]: VP16-driven transactivation reporter suppression – cell-based, luminescence, HEK293, counter-screen for COUP-TFII antagonist project (AID 687007; in the data active means inhibition above about 13%). Conditions: HEK293 Gal4-VP16 luciferase reporter, at 8.5 µM, active compounds read high.
Test [24] concerns the target COUP transcription factor 2 (Homo sapiens) (UniProt P24468). As to the kind of experiment: retest of COUP-TFII reporter suppressors – cell-based, luciferase reporter, HEK293, triplicate, confirmation (AID 687008;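 active means mean inhibition over three repeats above a set limit taken from the earlier primary screen, cut at about 38% in these data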;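 further: 100% = cells given the luciferase reporter alone without the COUP-TF2 vector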). Conditions: HEK293 NGFI-A luciferase reporter, luminescence; at 8.5 µM; active compounds read high.
Test [25] deals with Galanin receptor type 2 (Homo sapiens) (UniProt O43603). As to the kind of experiment: blockers of human galanin receptor 2 – cell-based, confirmation (AID 866; in the data active means inhibition above about 27%;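 further: cells stimulated with galanin at about its EC80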). Conditions: GALR2-expressing cells, antagonist mode, at 4 µM, active compounds read high.
Sequence of Galanin receptor type 2 (Homo sapiens) (O43603 whole entry, looked up): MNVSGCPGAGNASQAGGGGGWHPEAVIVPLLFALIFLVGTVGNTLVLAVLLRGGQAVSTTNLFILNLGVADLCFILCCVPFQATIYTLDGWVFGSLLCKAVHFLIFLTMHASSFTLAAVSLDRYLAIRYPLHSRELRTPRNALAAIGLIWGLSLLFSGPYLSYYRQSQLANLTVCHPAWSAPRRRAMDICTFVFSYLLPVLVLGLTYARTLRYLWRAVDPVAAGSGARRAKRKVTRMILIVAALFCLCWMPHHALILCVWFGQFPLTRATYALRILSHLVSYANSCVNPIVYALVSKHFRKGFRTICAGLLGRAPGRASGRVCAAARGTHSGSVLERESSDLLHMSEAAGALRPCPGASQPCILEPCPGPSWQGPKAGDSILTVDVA
Test [26] in a line: nonspecific BLA reporter inhibition – CHO NFAT-bla cells, FRET readout, counter-screen for GALR2 antagonist project, confirmation (AID 867;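 active means inhibition above the mean inhibition across tested compounds plus 3 SD, cut at about 27% in these data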;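 further: 0% = 500 nM thapsigargin stimulated wells and 100% = unstimulated BSA only wells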). Conditions: beta-lactamase FRET, thapsigargin-stimulated, at 4.2 µM, active compounds read high.

Values joined by “and” are separate entries in the source; they are usually repeats but may differ in a detail not shown here. Equal values may be shown once. Unmarked numbers belong to inactive results. Some of the results follow. Active and inactive are the calls of the source.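 How the source made its calls, unless noted: active means mean inhibition across three repeats above about 21% taken from the earlier screen (limit read from the data); inactive means the rest.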

Sequence of Toll-like receptor 9 (Homo sapiens) (Q9NR96 whole entry, looked up): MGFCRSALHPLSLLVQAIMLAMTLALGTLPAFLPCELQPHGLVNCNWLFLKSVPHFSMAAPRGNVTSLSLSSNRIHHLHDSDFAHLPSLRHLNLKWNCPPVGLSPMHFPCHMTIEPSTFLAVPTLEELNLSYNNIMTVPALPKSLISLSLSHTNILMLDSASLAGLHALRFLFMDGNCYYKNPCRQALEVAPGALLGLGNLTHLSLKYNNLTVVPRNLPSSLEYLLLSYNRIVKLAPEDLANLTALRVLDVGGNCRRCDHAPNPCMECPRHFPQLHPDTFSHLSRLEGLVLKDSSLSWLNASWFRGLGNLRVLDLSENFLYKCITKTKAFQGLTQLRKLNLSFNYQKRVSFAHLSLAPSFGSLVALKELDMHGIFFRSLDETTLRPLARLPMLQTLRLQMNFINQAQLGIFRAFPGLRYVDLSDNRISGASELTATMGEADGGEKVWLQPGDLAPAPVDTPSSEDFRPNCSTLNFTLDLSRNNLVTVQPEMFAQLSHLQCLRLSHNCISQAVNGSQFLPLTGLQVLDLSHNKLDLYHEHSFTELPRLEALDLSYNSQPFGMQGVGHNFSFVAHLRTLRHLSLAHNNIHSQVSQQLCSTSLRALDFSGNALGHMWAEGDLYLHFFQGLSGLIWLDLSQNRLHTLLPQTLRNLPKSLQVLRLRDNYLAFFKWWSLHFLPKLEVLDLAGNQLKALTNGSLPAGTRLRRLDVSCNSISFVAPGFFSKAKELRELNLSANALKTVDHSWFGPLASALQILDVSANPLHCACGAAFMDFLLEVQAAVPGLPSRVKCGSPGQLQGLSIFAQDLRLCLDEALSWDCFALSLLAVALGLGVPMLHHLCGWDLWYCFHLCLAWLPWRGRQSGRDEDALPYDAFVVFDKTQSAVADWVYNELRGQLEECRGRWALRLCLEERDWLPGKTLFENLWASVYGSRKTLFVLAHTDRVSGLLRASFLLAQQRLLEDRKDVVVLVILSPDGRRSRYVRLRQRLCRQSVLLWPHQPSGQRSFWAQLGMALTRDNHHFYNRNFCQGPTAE
Sequence of Platelet-activating factor acetylhydrolase IB subunit alpha1 (Homo sapiens) (Q15102 whole entry, looked up): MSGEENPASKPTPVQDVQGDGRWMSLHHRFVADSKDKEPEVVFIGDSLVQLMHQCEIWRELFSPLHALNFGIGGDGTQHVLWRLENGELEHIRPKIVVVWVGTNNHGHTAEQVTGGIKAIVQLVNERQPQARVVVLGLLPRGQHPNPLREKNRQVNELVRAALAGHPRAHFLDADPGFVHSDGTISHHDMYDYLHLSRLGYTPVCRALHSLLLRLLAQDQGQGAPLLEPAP
Sequence of (Lyso)-N-acylphosphatidylethanolamine lipase (Mus musculus) (Q8VD66 whole entry, looked up): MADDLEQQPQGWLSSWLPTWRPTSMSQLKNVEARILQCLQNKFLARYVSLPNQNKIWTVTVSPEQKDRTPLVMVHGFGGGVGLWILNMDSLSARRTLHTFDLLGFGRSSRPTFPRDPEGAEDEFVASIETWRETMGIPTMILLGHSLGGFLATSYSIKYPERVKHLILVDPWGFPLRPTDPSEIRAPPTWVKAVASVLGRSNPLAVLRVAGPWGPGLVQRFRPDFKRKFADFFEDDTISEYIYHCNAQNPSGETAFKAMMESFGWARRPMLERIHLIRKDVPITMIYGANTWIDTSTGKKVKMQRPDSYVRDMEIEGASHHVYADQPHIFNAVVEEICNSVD
Sequence of Nuclear receptor subfamily 5 group A member 2 (Homo sapiens) (O00482 whole entry, looked up): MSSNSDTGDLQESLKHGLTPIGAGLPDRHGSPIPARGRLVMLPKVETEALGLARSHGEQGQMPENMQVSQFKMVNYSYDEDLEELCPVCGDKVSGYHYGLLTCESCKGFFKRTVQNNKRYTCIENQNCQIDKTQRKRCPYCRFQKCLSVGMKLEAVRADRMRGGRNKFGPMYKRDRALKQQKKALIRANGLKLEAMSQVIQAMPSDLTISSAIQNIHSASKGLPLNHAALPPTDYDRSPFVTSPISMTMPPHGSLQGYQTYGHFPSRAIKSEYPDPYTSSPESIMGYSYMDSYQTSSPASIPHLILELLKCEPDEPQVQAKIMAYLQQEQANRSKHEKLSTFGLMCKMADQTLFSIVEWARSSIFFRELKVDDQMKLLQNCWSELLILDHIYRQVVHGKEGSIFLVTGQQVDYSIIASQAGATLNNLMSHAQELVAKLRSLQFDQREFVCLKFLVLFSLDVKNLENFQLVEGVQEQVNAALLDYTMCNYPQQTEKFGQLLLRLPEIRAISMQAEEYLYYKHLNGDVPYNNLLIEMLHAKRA

For `O=C(OCC(=O)c1cccs1)c1ccc([N+](=O)[O-])o1`, the inhibition was 73.1% (active) in test [1], 1.72% in [2] and 6.32% in [3].
Regarding `CC(=O)N1CCN(c2ccc(NCc3ccc(C(C)C)cc3)cc2)CC1`, the inhibition in test [4] was 12.7%.
Consider `COc1ccc(C(=O)COC(=O)c2ccc([N+](=O)[O-])s2)cc1OC`, for which the inhibition in test [5] is 13.3%.
On to `COc1ccc(C(=O)c2oc3ccc(Br)cc3c2NC(C)=O)cc1`, for which the inhibition in [1] is -2.85%; in [2], -1.5%; in test [3], -3.05%.
With `CN1C(c2ccc(F)cc2)=CS/C1=C(/C#N)c1nnc2n1-c1ccccc1SC2`, the inhibition in test [5] is 20.9%.
Still for that read-out and setting: in the case of `COc1cccc(Cn2cc(/C=N/NC(=O)c3cc(O)cc(O)c3)c3ccccc32)c1` it was 17.6%.
On the same count and under the same terms, to `Cc1cccc(N=C2NC(=O)/C(=C/c3cn(C)c4ccccc34)S2)c1` belongs 17.3%.
Take `O=C1CCC(=O)N(O)CCCCCNC(=O)CCC(=O)N(O)CCCCCNC(=O)CCC(=O)N(O)CCCCCN1`: the inhibition in test [1] is 31% (active); in test [2], 24.5% (active); in test [3], 17.4%; in test [6] it was 19.5% (active); in test [7] it was 25% (active); in [8] it was 29.4% (active).
Consider `O=C(N/N=C/c1ccc(O)c(O)c1)C1c2ccccc2Oc2ccccc21`, for which the inhibition in [4] is 76.6% (active).
Take `COC(=O)N/N=C/c1c[n+]([O-])c2ccccc2[n+]1[O-]`: the inhibition in test [1] is 94.5% (active); in test [2] it was 27.4% (active); in test [3] it was 83.4% (active); in test [6], 23.1% (active); in test [7] it was 28% (active); in [8] it was 91.8% (active).
As for `O=[N+]([O-])c1ccc(N=Cc2c(O)ccc3ccccc23)cc1`, the inhibition is -0.99% in test [1], -2.02% in [2] and -4.22% in test [3].
With `Oc1c(CN2CCN(c3ccc(F)cc3)CC2)cc(Cl)c2cccnc12`, the inhibition is 50.9% (active) in test [4]; 52.3% (active) in test [9]; 42.8% (active) in [10]; 4.78% in test [6]; 6.62% in test [7]; 3.33% in [8].
Regarding `COc1ccc(-c2nc3cnccn3c2NC2CCCCC2)cc1-c1cccc(Cl)c1`, the inhibition was 25.7% (active) in test [11]; 29.5% in test [12]; -0.82% in [13]; 39.6% (active) and 39.4% (active) in test [14]; 49.6% (active) and 50.5% (active) in [15].
As to `Cc1cc(-c2csc(N)n2)c(C)n1Cc1ccccc1`, the inhibition in test [4] is 30.6%.
As to `O=Nc1c(O)cc(O)c2ccccc12`, the values for the inhibition in test [4] and in [16] were 10.1% and 11.7%, respectively.
Turning to `NS(=O)(=O)c1ccc(NC(=O)COC(=O)c2c3c(nc4ccccc24)/C(=C\c2ccc4c(c2)OCO4)CCC3)cc1`, the inhibition is 17.9% in test [11]; 22.2% in test [12]; 0.35% in [13]; 5.98% in test [17]; 15.7% in test [18].
For the molecule `COc1cccc2c1C(=O)c1c(O)c3c(c(O)c1C2=O)CC(O)(C(C)=NNC(=O)c1ccc(Cl)c(Cl)c1)CC3OC1CC(N)C(O)C(C)O1` (configuration not stated), the inhibition was 69.6% (active) in test [4]; 72.7% (active) in [19]; 75.1% (active) in test [20]; 94.8% (active) in test [21]; 65.9% (active) in test [22]; 159% (active) in test [17]. The inhibition in [18] is 126% (active); in test [23], 41.2% (active); in test [24], 32.5%.
With `Cc1cc2oc3ccc(NCCC4CCCN4C)cc3c(=O)c2cc1C` (configuration not stated), the inhibition in test [11] is 19.1%; in test [12], 16.7%; in test [13] it was 31% (active); in [14], 42.8% (active); in test [15], 38.5% (active).
Regarding `COc1ccccc1/C=C/C(=O)OCC(=O)NC1CCCCCC1`, the inhibition in [11] is -4.73%; in test [12], -6.03%; in [13] it was 0.37%.
For the molecule `CCN1CCN(C(c2cccnc2)c2cc(Cl)c3cccnc3c2O)CC1` (configuration not stated), the inhibition in test [4] is 67.8% (active).
With `COC(=O)Cc1cc(=O)oc2c(C)c(O)ccc12`, the inhibition in [25] was 7.7%; in test [26], 16.5%; in test [11], 13.3%; in [12], 16.3%; in test [13], -0.43%; in [14], 23.8% (active). Moreover, in test [15], the inhibition is 28.6% (active).
Turning to `COc1ccc(-c2cc(C(F)(F)F)nc(S(C)(=O)=O)n2)cc1OC`, the inhibition in test [11] is 28.8% (active); in test [12] it was 5.84%; in test [13], 85.2% (active); in test [14], 42.1% (active); in test [15] it was 14.4% (active).
As to `Brc1ccccc1C1Nc2cccc3cccc(c23)N1`, the inhibition was 2.05% in test [4] and 42.5% (active) in test [16].
On to `COc1ccc(OC)c(N=Cc2c(O)[nH]c3ccccc23)c1`, for which the inhibition was -1.61% in [11]; 1.7% in [12]; 19.8% (active) in test [13]; 61.8% (active) in test [14]; 59.3% (active) in test [15].
In the same order, the values of `COc1ccccc1CSc1ncc(-c2ccc([N+](=O)[O-])cc2)[nH]1` are 5.87%, 9.21%, 2.09%, 28.2% (active) and 21.9% (active).
As to `COc1cccc2sc(NNC(=O)c3nc4ccccc4s3)nc12`, the inhibition in test [4] is 130% (active).
Regarding `COc1cc(C(=O)N2C(=O)c3cccc(N)c3C2=O)cc(OC)c1OC`, the inhibition in test [11] is 11.4%; in test [12], 13.3%; in test [13] it was 1.27%.

The inhibition is the relative decrease from the control value, in per cent.
